Publication PMC10668032, “Altered binding affinity of SIX1-Q177R correlates with enhanced WNT5A and WNT pathway effector expression in Wilms tumor”
Over roughly 33,000 sequences, “e-score” has its median near -0.05; the highest 2% begin near 0.38. The sample holds the highest values, similar sequences and a random draw of the others, so the mix is not that of the screen.

Molecular target: T1, SIX1-Q177R homeodomain (human, UniProt Q15475 108-198, Q177R)
T1 sequence: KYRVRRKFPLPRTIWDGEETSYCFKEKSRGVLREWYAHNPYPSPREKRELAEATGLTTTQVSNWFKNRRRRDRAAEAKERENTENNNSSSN
Assay: universal protein binding microarray; Universal all-10-mer PBM (8x60K, AMADID 030236), 300 nM GST-tagged protein, Alexa Fluor 488 anti-GST; buffer, salt, pH and temperature not stated (as in Berger); high values mean tight binding
Conditions: protein: ivt; tags: N-terminal GST; dsDNA, one strand shown
Method in brief: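 Homeodomains fused to GST were made by in vitro transcription/translation and measured by anti-GST western blot with a recombinant GST standard curve. At 300 nM final concentration, they were applied in duplicate to universal 'all 10-mer' protein binding microarrays (8×60K format).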

Sequence	binding signal [E-score]
CTCGTACA	0.17 ± 0.0125
GGGTGTAA	0.478 ± 0.01
GCAGCACC	0.219 ± 0.0401
CACCTGTA	0.232 ± 0.0126
CGGATCCC	0.235 ± 0.023
ACACCAGG	0.472 ± 0.00716
ATCGGGCA	0.195 ± 0.0164
AATACACT	0.327 ± 0.0629
CCCCCCGG	0.254 ± 0.0183
GATCCACA	0.157 ± 0.00291
CGGGTGGA	0.173 ± 0.033
CGTGTTGA	0.358 ± 0.0177
CTGACACC	0.4913 ± 0.00298
ACACTGTC	0.336 ± 0.0232
CCCGAGTC	0.171 ± 0.0123
CACCACCC	0.3364 ± 0.00314
ATACGCGA	0.151 ± 0.036
GGGTATAA	0.152 ± 0.0231
ACACCCCA	0.4705 ± 0.00327
CGACACTC	0.437 ± 0.00883
AGACACCA	0.458 ± 0.0134
AGACACTG	0.341 ± 0.0138
AGGGGTCC	0.178 ± 0.00987
CCGTGTAC	0.4382 ± 0.00199
CCCAAACG	0.169 ± 0.00462

Sequence	binding signal [E-score]
ACACGGCT	0.3983 ± 0.00124
CCGGGGTA	0.284 ± 0.00939
AGCGCGGG	0.2629 ± 0.0007
GGCGTACA	0.283 ± 0.0225
ACTCTACC	0.151 ± 0.0299
CATCAGCG	0.153 ± 0.0322
CACTGGTA	0.3128 ± 0.00191
CCCACACG	0.2877 ± 0.0011
AGCACGCA	0.24 ± 0.0253
CTGGACAC	0.406 ± 0.0173
ACTTACTC	0.179 ± 0.00345
ACACAGCC	0.164 ± 0.059
ACTCCATA	0.2012 ± 0.000827
CAGTGTTC	0.355 ± 0.0115
AGTTAGGA	0.153 ± 0.019
CGACAACA	0.245 ± 0.0238
ACACTGAT	0.374 ± 0.00694
GGAGTCAA	0.2 ± 0.0177
ACCCCAGT	0.27 ± 0.0137
CTCGGGTA	0.168 ± 0.0141
TATCGTCA	0.211 ± 0.012
CTGATACC	0.312 ± 0.00631
ACACCTAT	0.448 ± 0.00643
CACCTCGG	0.269 ± 0.00615
GCAGACAC	0.352 ± 0.0222

Sequence	binding signal [E-score]
CACACGTA	0.262 ± 0.0227
CCCCAGGA	0.173 ± 0.00623
ATCGCGGG	0.167 ± 0.0319
CCGTGTCA	0.465 ± 0.00781
TCGGGTCA	0.197 ± 0.0386
CCCTAGTA	0.18 ± 0.00712
ACGTGTGC	0.16 ± 0.0249
ACCCCAAC	0.237 ± 0.00988
GGATCACA	0.168 ± 0.0336
GTACTCGA	0.19 ± 0.0242
CCCCTGCA	0.17 ± 0.016
GGGTAATA	0.264 ± 0.00387
GAGGTACA	0.252 ± 0.0061
CGCGGGCA	0.276 ± 0.0364
CACTAATG	0.164 ± 0.0232
CCTAACAC	0.404 ± 0.00657
GGGGTACA	0.329 ± 0.00694
ACCGTGTA	0.4376 ± 0.00046
ACGTAACA	0.199 ± 0.0228
ACACTTCT	0.374 ± 0.0413
CGACACCC	0.488 ± 0.01
CCACCCGA	0.206 ± 0.00492
ACCAAACA	0.244 ± 0.0473
CCCGACCC	0.187 ± 0.0176
CTCGGATA	0.188 ± 0.0289

Sequence	binding signal [E-score]
AAGCACCG	0.175 ± 0.0203
ATCCCCTG	0.156 ± 0.0119
CACTTTAC	0.221 ± 0.0328
ACCCCTCA	0.289 ± 0.021
ACCCCATG	0.226 ± 0.0299
CCCTAGCA	0.17 ± 0.00574
ACGACACA	0.273 ± 0.0776
AACGTGTA	0.353 ± 0.0523
GACACAGC	0.17 ± 0.0393
GAGTTAAC	0.171 ± 0.00701
ACGCACGA	0.277 ± 0.005
CTGGTATC	0.274 ± 0.0156
GGCTACGA	0.196 ± 0.00863
CCCTACTC	0.19 ± 0.0302
TAAGGGTA	0.163 ± 0.0467
ACCCTTCC	0.161 ± 0.0416
ACACTCCT	0.391 ± 0.0158
CGGTGTGA	0.434 ± 0.0168
GCGTGATA	0.173 ± 0.0569
ACCCGGAC	0.171 ± 0.0263
GTATCCGA	0.312 ± 0.0026
CCTCACAC	0.279 ± 0.0153
ACTTCTTA	0.183 ± 0.0236
CACTAAAC	0.195 ± 0.0243
CAGATACA	0.313 ± 0.0113

Sequence	binding signal [E-score]
AACCCAGA	0.214 ± 0.0243
ACACATGC	0.176 ± 0.0202
CACTCGGC	0.237 ± 0.0125
ACCCCTGA	0.2405 ± 0.00201
CCACTGGA	0.206 ± 0.0185
CCCTTTGC	0.219 ± 0.0339
ATACCTAC	0.224 ± 0.0121
AACGGGGT	0.205 ± 0.0313
CCAACACC	0.47 ± 0.00509
AGAGCACC	0.202 ± 0.0183
AGATAGAC	0.154 ± 0.0062
ACGTGTGA	0.293 ± 0.00636
GAGTGTCC	0.406 ± 0.00513
ATGTGTCA	0.253 ± 0.0258
CACCACAC	0.426 ± 0.00815
TATTGACA	0.194 ± 0.0479
CACCTAGA	0.276 ± 0.00873
GTGTCGGA	0.454 ± 0.0132
CACTCTAC	0.291 ± 0.0135
AACACTGT	0.3445 ± 0.00205
CTCCCCTA	0.159 ± 0.0508
CACTTAGC	0.179 ± 0.029
CGTGTATC	0.39 ± 0.00909
ACTCTGAC	0.172 ± 0.00272
GGTGTAAA	0.476 ± 0.0157

Sequence	binding signal [E-score]
CTGTGCAC	0.216 ± 0.0216
TAACACTA	0.384 ± 0.0373
CACTCTGG	0.187 ± 0.00384
CACCTACC	0.2673 ± 0.000516
ATATACCC	0.2382 ± 0.000608
TAACACCA	0.477 ± 0.00686
AGATGGAG	0.181 ± 0.00463
ACCCCCGG	0.305 ± 0.0423
ATTACTCC	0.287 ± 0.0213
ACACCACT	0.4835 ± 0.00239
GGCACACC	0.351 ± 0.0301
CGGTATCC	0.325 ± 0.00938
GTGGAGTA	0.29 ± 0.0112
CACTCACC	0.242 ± 0.0149
GTATCCAC	0.287 ± 0.00341
CACCGCAG	0.241 ± 0.0286
TCAATACA	0.212 ± 0.0334
TCGTTACA	0.278 ± 0.00887
AAGTGTCA	0.418 ± 0.0194
ACCCCGAG	0.317 ± 0.0221
ACTGACCC	0.213 ± 0.011
GGGAGTAC	0.2586 ± 0.000728
CACTCCCG	0.1824 ± 0.000608
CACACCAG	0.416 ± 0.029
CCCCCCAG	0.162 ± 0.0223

Sequence	binding signal [E-score]
CCGGGTCG	0.248 ± 0.0288
CAGGGTAC	0.162 ± 0.0178
GTATACAA	0.155 ± 0.0122
CACCAGTG	0.404 ± 0.0086
CCCGGGGA	0.206 ± 0.0149
AACCCCAC	0.222 ± 0.0452
AAGGTGTC	0.4706 ± 0.00267
AGAGTAAC	0.163 ± 0.0176
GCACCCAA	0.154 ± 0.0464
CACGACCC	0.32 ± 0.0093
CGTGTATA	0.367 ± 0.0156
GCTGTACA	0.208 ± 0.0271
ACATGGGT	0.209 ± 0.0274
ACGCCCAC	0.208 ± 0.00669
GTATCGCA	0.234 ± 0.0133
ATAAGCAC	0.166 ± 0.0125
CACTGGCA	0.28 ± 0.0195
CGATACTA	0.157 ± 0.00168
CCTTGACA	0.253 ± 0.00743
ATGATCCC	0.251 ± 0.0242
GATCCCCC	0.368 ± 0.0192
TGGGTACA	0.29 ± 0.00578
ACCCTCCG	0.271 ± 0.0147
